# MenB inh: inhibitors of Mycobacterium tuberculosis MenB enzyme | inhibition, % (concentration not given with the values) | AID 540299 | 0.43% of 100,000 active | MenB enzyme assay, absorbance read-out | P9WNP5; in the data active = inhibition above about 21%, passing the limit was not always enough
# Target sequence (P9WNP5 whole entry, looked up): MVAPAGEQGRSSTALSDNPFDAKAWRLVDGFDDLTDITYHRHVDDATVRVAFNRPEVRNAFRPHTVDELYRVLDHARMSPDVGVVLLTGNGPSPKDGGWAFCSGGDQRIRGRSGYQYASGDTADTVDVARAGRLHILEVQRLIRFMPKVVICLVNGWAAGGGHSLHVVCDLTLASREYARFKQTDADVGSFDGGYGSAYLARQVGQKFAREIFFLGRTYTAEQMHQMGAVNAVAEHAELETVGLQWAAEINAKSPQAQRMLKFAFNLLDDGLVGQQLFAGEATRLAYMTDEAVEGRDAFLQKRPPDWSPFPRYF
# MbtI inh: MbtI salicylate synthase inhibition; P9WFX0; purified MbtI enzyme, fluorescence intensity read-out; inhibition, % (concentration not given with the values); 0.89% of 100,000 active; AID 493033; in the data active = inhibition mostly above about 56%, no sharp cut-off; inactive = mostly below about 77%
# AID504770: E. coli YBA685 growth inhibition, screen for V. cholerae RctB inhibitors; E. coli YBA685 rctB-dependent plasmid, OD600 growth, 3 h; active compounds read low; 0.27% of 130,000 active; z-score (concentration not given with the values); in the data active = z-score below about -2, passing the limit was not always enough
# Polio RdRp inh: inhibitors of poliovirus RNA polymerase binding and polymerization; poliovirus polymerase elongation, fluorescence polarization; active compounds read low; % elongation, % (compound at 16.7 µg/mL); 0.66% of 150,000 active; AID 588519; in the data active = % elongation below about 90%
# Active calls of the source: *; / = no result given. This is a sample that favours compounds with a hit; in the whole collection about 1.4% have one here.
SMILES,MenB inh,MbtI inh,AID504770,Polio RdRp inh
COC(=O)CCSc1nc2c3ccccc3ncn2n1,-25.4,88.7,0.6,104.0
CCCc1nc(=S)[nH][nH]1,-9.8,69.3,0.45,101.0
FC(F)Oc1ccc(Cl)cc1CSc1ncccn1,-7.2,-8.8,0.35,103.0
O=C(NC1(C(F)(F)F)Oc2ccc(Cl)cc2O1)N1CCCCC1 (stereo not drawn),/,40.4,/,/
COc1c(N2CCNC(C)C2)c(F)cc2c(=O)c(C(=O)O)cn(C3CC3)c12 (stereo not drawn),4.6,-55.2,-3.55*,100.0
CCOC(=O)c1c(N2C(=O)CCC2=O)sc2c1CCCC2,/,/,0.9,/
CCOC(=O)c1cc(C(=O)O)nn1C,28.3*,-1.6,0.05,101.0
COc1ccc(Cl)cc1NC(=O)c1nnn(CC(=O)Nc2c(C)cc(C)cc2C)c1N,-17.5,75.0,-1.05,105.0
CCOc1cc(C#N)c(-n2nnc3c(sc4nc(C)cc(C)c43)c2=O)cc1OCC,/,/,/,78.0*
CCCc1nc(=S)c2ccccc2[nH]1,-26.2,91.5*,-0.45,102.0
COCCn1c(C)cc(/C=N/n2c(-c3ccccc3C)n[nH]c2=S)c1C,-36.9,95.7*,0.5,82.0*
Cc1cccc(N2C(=O)CC(Sc3ncn[nH]3)C2=O)c1 (stereo not drawn),10.2,99.3*,0.05,97.0
N#CCn1c(C[S+]=C=N)nc2ccccc2c1=O,-39.6,84.3*,0.6,100.0
CC(C)=CC[C@@H](O)C1=CC(=O)c2c(O)ccc(O)c2C1=O,/,-22.5,/,46.0*
CC1=C(C(=O)Nc2ccccc2)C(c2ccco2)C(C#N)=C(SCC(=O)Nc2ccccc2)N1 (stereo not drawn),39.4*,16.9,-0.4,102.0
CCN(Cc1ccncc1)Cn1c(=S)oc2ccccc21,-7.2,74.8*,0.75,102.0
COc1ccc(-c2nonc2NC(=O)C(C)C)cc1,12.6,-0.8,-0.2,102.0
S=c1c(Cl)c(Cl)cnn1Cc1ccccc1,-49.9,/,0,67.0*
Cc1ccc(Cl)cc1NC(=O)Cn1c(=O)c(CNc2ccccc2)cc2cc3c(cc21)OCCO3,/,/,/,102.0
O=c1c2c(nc3n1CCC3)sc1c(O)c(Br)ccc12,37.9*,10.4,1.05,100.0
CC(C)C(C)(N)C#N (stereo not drawn),-2.9,-8.3,0.1,104.0
O=C(c1sc2ccccc2c1Cl)N1CCCCC1,-40.6,-7.5,-0.55,102.0
COc1ccc(OC)c(-n2c(N)c(C#N)c3nc4ccccc4nc32)c1,-76.6,-23.3,-2.1*,111.0
CN=C(C)/C(C(=O)OC)=C(/O)c1ccc(Cl)cc1,/,/,-0.15,/
CC1CCN(C(=O)CN(c2ccccc2)S(C)(=O)=O)CC1,13.7,8.5,0.8,101.0
SMILES,MenB inh,MbtI inh,AID504770,Polio RdRp inh
CC(C)CNC(=O)c1cccc(S(=O)(=O)N2CCCCC2)c1,/,-7.6,-4.8*,105.0
CN(CC(=O)Nc1ccc(F)cc1)C(=O)CSc1ccc2c(c1)OCCO2,-23.6,98.5*,2.05,106.0
CCn1cc(C(=O)O)c(=O)c2cc(F)c(N3CCNCC3)nc21,6.1,-31.4,-3.55*,104.0
CC(=O)N1CCc2cc(S(=O)(=O)Nc3ccc(Cl)cc3)ccc21,/,/,1.05,/
Cc1conc1NC(c1cccs1)c1ccc2cccnc2c1O (stereo not drawn),-73.5,96.7*,1.05,118.0
O=C(O)c1ccc(C2Nc3ccccc3C3C=CCC32)cc1 (stereo not drawn),-17.8,/,2.55,59.0*
COc1ccc(NC(=O)c2c(NCc3ccc(N(C)C)cc3)sc3c2CCC3)cc1,/,/,/,86.0*
O=C1c2ccccc2C(=O)c2c1oc1c3c(ccc21)OCN(CCCn1ccnc1)C3,-1.7,7.9,-0.9,84.0*
Cc1cc(Br)ccc1NC(=O)c1sc2nc3n(c(=O)c2c1C)CCCC3,/,/,/,110.0
O=C(Oc1cccc2cccnc12)c1cc(C(F)(F)F)cc(C(F)(F)F)c1,-14.7,-7.2,-3.25*,150.0
CC(C)CN(CC(C)C)C(=O)C1CCCCC1C(=O)O (stereo not drawn),30.3*,6.6,1.9,102.0
O=C(NCc1ccccc1)N1CCCCC1,9.0,-3.8,0,100.0
Cc1ccc(C(N)=S)c(=O)[nH]1,-54.9,172.6,-0.2,85.0*
OCc1ccc(OCCOc2cccc3cccnc23)cc1,-11.8,-84.2,1.4,107.0
CC(C)C(=O)Nc1cccc(-c2nc3ccccc3c(=O)o2)c1,-15.2,5.1,-3.5*,101.0
O=C(COc1ccccc1)c1ccc(O)c(O)c1O,-21.1,93.8*,-1.75,101.0
c1ccc2sc(CSC3=NCCN3)nc2c1,-3.4,52.0,-0.95,103.0
COC(=O)c1c(N2C(=O)CCC2=O)sc2c1CCCC2,-2.1,-20.9,-3.2*,101.0
N#Cc1cccc(NC(=O)COC(=O)C2=NNC(=O)CC2)c1,-14.0,48.2,-1.45,103.0
CCN(CC)S(=O)(=O)c1ccc(Cl)c(C(=O)OC)c1,-15.8,-14.1,1.8,102.0
Cc1cc(C)c2c(=O)n(-c3ccccc3)[nH]c2n1,-48.6,52.1*,0.2,101.0
COc1ccc(/C=C2\SC(=O)N(c3c(C)n(C)n(-c4ccccc4)c3=O)C2=O)cc1OC,-31.7,86.6*,0.1,81.0*
CCOc1ccc(C(=S)N2CCCC2)cc1,-44.2,-6.2,2.3,103.0
O=C1N=C(N2CCOCC2)SC1=C1CCCCC1,-20.0,-4.2,-0.85,101.0
Cc1ccc(-c2nnco2)cc1,/,/,-0.9,/
SMILES,MenB inh,MbtI inh,AID504770,Polio RdRp inh
O=C1NC(=O)C(=C2CCCCC2)S1,-36.1,85.8*,0.15,105.0
Cc1cc(C)n(C(=O)c2ccoc2C)n1,36.0*,-0.8,-0.55,100.0
Cc1ccc(-n2nnc3c(sc4nc(C)cc(C)c43)c2=O)cc1,9.2,-4.2,0.55,101.0
COCCNC(=O)CCC(=O)NNc1nc2ccccc2c2nc(C)nn12,/,/,/,30.0*
FC(F)(F)Oc1ccccc1NCn1nnc2ccccc21,/,/,-1.4,/
O=C(NCc1ccco1)c1cnn2ccccc12,/,/,0.65,/
CC(C)NS(=O)(=O)c1ccc(N=Cc2c(O)n(C)c(=O)n(C)c2=O)cc1,-18.7,32.1,-3.7*,104.0
CC1=C(/C=C/C(C)=C/C=C/C(C)=C/C(=O)Nc2ccc(O)cc2)C(C)(C)CCC1,8.2,-18.4,/,101.0
CN(CC(=O)O)Cc1cccnc1,26.2*,-4.5,-0.3,99.0
O=C(NN=C1C2CC3CC(C2)CC1C3)c1ccncc1,3.8,5.2,-0.1,100.0
NC(=O)c1sc(=S)n(-c2ccccc2)c1N,-17.0,/,0.15,91.0
CNC(=O)c1sc(CN2C(=O)c3ccccc3S2(=O)=O)nc1C,6.4,92.0*,-0.3,65.0*
CC(CN1CCCN(C)CC1)c1ccccc1 (stereo not drawn),-21.9,-5.5,-0.8,102.0
CN(C)C(=O)COc1ncnc2ccccc12,/,-1.3,-0.6,102.0
CCN1C(=O)C(=Cc2ccc(-c3ccc(Br)c(Cl)c3)o2)C(=O)N(CC)C1=S,3.6,90.3*,1,99.0
S=c1nc(Cc2ccc(Cl)cc2)[nH][nH]1,-51.0,97.0*,0.3,93.0
CC12C=CC(O1)C1C(=O)N(c3ccccc3Cl)C(=O)C12 (stereo not drawn),/,66.2*,1.8,103.0
NC(=O)C1CCN(CC(O)Cc2ccc3c(c2)OCO3)CC1 (stereo not drawn),/,/,-0.65,/
N#Cc1ccc(COC(=O)C2CCCCN2S(=O)(=O)c2cccc3nsnc23)cc1 (stereo not drawn),-3.5,-1.5,-0.9,42.0*
CC(C)c1cc(C(C)C)c(S(=O)(=O)NCc2ccccc2)c(C(C)C)c1,-25.7,-7.3,0,102.0
O=C(c1cc2c(s1)CCCCCC2)N1CCC2(CC1)OCCO2,-8.5,0.6,-0.1,99.0
COc1cc(OC)c2c(c1)ncc1c(C)nn(-c3ccccc3)c12,-26.8,-19.9,-0.95,102.0
